The record followed here is PubChem BioAssay AID1159607 (Small Molecule Screening Facility, UW Madison, 2016).

Several values for one entry are separate records, joined by “and”; a condition that tells them apart may be missing. Identical values can stand only once. The campaign covered roughly 70,000 compounds. About 400 (0.57%) were called active. Shown is part of a subset that was picked to be rich in actives. Unmarked numbers belong to inactive results. Rule as the data show it: active = FP signal below about 40; inactive = the rest.

This test relates to RMI core complex (RMI1/RMI2) binding to FANCM MM2 peptide, human. In words: disruptors of RMI1/RMI2 association with MM2 peptide – biochemical, fluorescence polarization, human, primary screen (AID 1159607). The conditions noted are these: RMI core complex with F-MM2 peptide, at 33 µM, stronger effect = lower value. A general note: Polarisation of emitted light reports the rotation of a fluorescent probe.
As for `COc1ccc2nc(-c3ccc(F)c(NC(=O)c4ccccc4C(F)(F)F)c3)cn2n1`, the FP signal (polarization) is 87. Then `C=CCN(CC=C)S(=O)(=O)c1ccc(C(=O)Nc2nc(-c3ccc4ccccc4c3)cs2)cc1`, with 86; and `Cc1[nH]c(=O)[nH]c(=O)c1CCC(=O)Nc1ccc(F)c(Cl)c1`, with 60.

For `COc1ccc(Cl)c2sc(NC(=O)C3CCCN(S(C)(=O)=O)C3)nc12` (stereo unspecified), the FP signal (polarization) is 63. For `O=C(C1=C(O)C(=O)N(CCCN2CCOCC2)C1c1ccco1)c1cccs1` (stereo unspecified), the FP signal (polarization) is 57. On to `Cc1cccc(NC(=O)Cn2c(C)cc(C)c(-c3nc(-c4ccc(F)cc4)no3)c2=O)c1C`, for which the FP signal (polarization) is 137. Turning to `CCc1ccccc1NC(=O)c1csc(Nc2ccc(S(C)(=O)=O)cc2)n1`, the FP signal (polarization) is 77. Consider `COc1ccc(-c2csc3c(=O)n(Cc4cc(=O)n5ccccc5n4)cnc23)cc1OC`, for which the FP signal (polarization) was -23 (active). As to `CCN1C(=O)Cc2cc(NC(=O)c3ccc(F)c(F)c3)ccc21`, the FP signal (polarization) is 68. The same measure for `CC1CCc2c(sc(NC(=O)c3cccc([N+](=O)[O-])c3)c2C#N)C1` (stereo unspecified): 48.

As to `CC(C)CCN1C(=O)C(C)(C)COc2ccc(NC(=O)Cc3ccc(F)cc3)cc21`, the FP signal (polarization) is 77. With `COc1ccc(Cl)cc1C(=O)Nc1nnc(-c2cccc([N+](=O)[O-])c2)s1`, the FP signal (polarization) was 74. Regarding `O=C(CCCSc1ccc(NC(=O)C2CC2)nn1)NCc1ccccn1`, the FP signal (polarization) is 67.

For the compound `CC(=O)c1ccc(NC(=O)CSc2nc(C(F)(F)F)cc(=O)[nH]2)cc1`, the FP signal (polarization) was 54. Take `O=c1c2scc(-c3ccccc3)c2ncn1Cc1ccccc1`: the FP signal (polarization) was 64. Consider `Cc1ccc(C)c(NC(=O)CCS(=O)(=O)c2ccccc2)c1`, for which the FP signal (polarization) is 70. As for `CC(=O)SCC(=O)Nc1sccc1C#N`, the FP signal (polarization) was 66. `O=S(=O)(NCC(c1ccsc1)N1CCOCC1)c1ccc(F)cc1F` (stereo unspecified): the FP signal (polarization) was 65.

For the compound `CCOc1ccc(S(=O)(=O)Nc2ccc3c(c2)CN(C(=O)C2CC2)CC3)cc1F`, the FP signal (polarization) is 66. Then `O=C(NCc1cccs1)C(=O)N1CCN(c2cccc(Cl)c2)CC1`, with 53; and `COc1ccc(S(=O)(=O)CC(=O)Nc2cc(C)nn2-c2nc3ccccc3s2)cc1`, with 78.

Take `COC(=O)c1c(NC(=O)CCS(=O)(=O)c2ccc(Cl)cc2)sc2c1CCC(C)C2` (stereo unspecified): the FP signal (polarization) was 96. On to `CSc1cccc(NC(=O)C(=O)NCCN2CCN(c3ccccc3F)CC2)c1`, for which the FP signal (polarization) is 87. Turning to `O=C(c1cccc(C(F)(F)F)c1)N1CCC(c2nnc(C3CC3)s2)CC1`, the FP signal (polarization) is 61. Take `Cc1cc(-c2nnc(NC(=O)/C=C/c3ccccc3Cl)o2)nn1C`: the FP signal (polarization) was 63. Take `COc1ccc(C(=O)Nc2nc(-c3ccccc3)c(C)s2)cc1`: the FP signal (polarization) is 33 (active).

For `Cc1ccc(-c2nc(N3CCOCC3)sc2-c2ccc([N+](=O)[O-])cc2)cc1`, the FP signal (polarization) is 74. The same measure for `COc1ccc(-c2nnc(NC(=O)c3cc(Cl)sc3Cl)o2)c(OC)c1`: 62.

As for `COc1ccc(-c2noc(Cn3cnc4c(nnn4Cc4cccc(F)c4)c3=O)n2)cc1`, the FP signal (polarization) is 76.

Take `Cc1nc(-c2ccc(S(=O)(=O)N3CCN(C(=O)c4ccco4)CC3)s2)cs1`: the FP signal (polarization) was 60. Consider `CC1(C)Cc2cccc(OCc3ccc(C(=O)NCCN4CCOCC4)cc3)c2O1`, for which the FP signal (polarization) was 54. On to `COC(CC(=O)O)c1nc2ccccc2s1` (stereo unspecified), for which the FP signal (polarization) is 59. As to `Cc1ccc(NC(=O)C(=O)Nc2cc(F)ccc2F)cc1N1CCCC1=O`, the FP signal (polarization) is 54.

As to `O=C(c1ccc(=O)n(Cc2cccc(F)c2)n1)N1CCN(Cc2ccccc2)CC1`, the FP signal (polarization) is 59. For the compound `OCc1cnc(SCc2ccc(Cl)c(Cl)c2)n1Cc1ccc(F)cc1`, the FP signal (polarization) is 67. Take `CCOc1ccc(-c2noc(-c3cc(-c4cc(C)ccc4C)n[nH]3)n2)cc1OC`: the FP signal (polarization) was 95. On to `O=C(Nc1ccc(OC(F)(F)F)cc1)c1cnc2sccn2c1=O`, for which the FP signal (polarization) is 64. In the case of `CCOc1ccccc1C(=O)NCC(=O)N1CCOC(c2ccccc2)C1` (stereo unspecified), the FP signal (polarization) is 73. The same measure for `CSc1nc2ccc(NC(=O)c3ccc(Oc4ccc(C(=O)Nc5ccc6nc(SC)sc6c5)cc4)cc3)cc2s1`: 63; for `Cc1cc(-c2nnc(NC(=O)CCCS(=O)(=O)c3ccc(F)cc3)o2)nn1C`: 61; for `CC(C)(C)c1cc(NC(=O)CSc2nnc3ccccn23)cc(C(C)(C)C)c1`: 59. As for `Cc1cc(C(=O)Nc2sccc2-c2nc3ccccc3s2)on1`, the FP signal (polarization) was 107.

Take `CN1C(=O)C(C)(C)COc2ccc(NC(=O)c3ccc(Br)cc3)cc21`: the FP signal (polarization) was 68. `C=CCn1c(SCC(=O)Nc2nsc(-c3ccccc3)n2)nc2scc(-c3ccco3)c2c1=O`: the FP signal (polarization) is 98. As to `CCc1ccccc1NC(=O)C(=O)NCCCN1CCOC(c2ccccc2)C1` (stereo unspecified), the FP signal (polarization) is 72. As for `COCCN1C(=O)C2N=NN(c3ccccc3)C2C1=O` (stereo unspecified), the FP signal (polarization) was 66.

Consider `CCSc1nnc(NC(=O)c2cc(=O)c(OC)co2)s1`, for which the FP signal (polarization) is 64. Consider `Cc1ccc2c(c1)nnc1nnc(SCC(=O)O)n12`, for which the FP signal (polarization) is 2 (active). As for `Cc1ccc2nc(NC(=O)CSc3nnc4ccc(-c5ccccn5)nn34)sc2c1`, the FP signal (polarization) is 69. As to `CCOC(=O)c1oc2ccccc2c1NC(=O)c1cccc(N2C(=O)CCC2=O)c1`, the FP signal (polarization) was 74.

As for `COc1ccc(-c2cc(C(F)(F)F)n3nc(C(=O)Nc4cc5c(cc4[N+](=O)[O-])OCCO5)cc3n2)cc1`, the FP signal (polarization) was 37. On to `CCc1nnc(NC(=O)CSc2ccc3nc(-c4ccccc4)cn3n2)s1`, for which the FP signal (polarization) is 55. As for `COCCN1CCCc2ccc(NS(=O)(=O)c3ccc(C)c(Cl)c3)cc21`, the FP signal (polarization) was 78.

As for `Nc1c(C(=O)c2ccc(Cl)cc2)sc2nc(-c3cccs3)cc(C(F)(F)F)c12`, the FP signal (polarization) is 19.

In the case of `COc1ccc(N)cc1N1CCCCC1=O`, the FP signal (polarization) is 62. Consider `Cc1cc(-c2nnc(NC(=O)Cc3ccc(F)cc3)o2)n(C)n1`, for which the FP signal (polarization) was 70. As to `O=C(/C=C/c1cccs1)Nc1nnc(-c2cc3ccccc3o2)o1`, the FP signal (polarization) is 56. For `CN(C)C(C#N)c1cccc(Cl)c1Cl` (stereo unspecified), the FP signal (polarization) is 69. The same measure for `O=C(Nc1cc(F)ccc1F)N1CCN(c2ccc(-c3ccc4c(c3)OCO4)nn2)CC1`: 123. The same measure for `COc1ccc(OC)c(Nc2nc(CC(=O)Nc3nc4ccccc4s3)cs2)c1`: 66; for `Cc1ccnc(NS(=O)(=O)c2ccc(NC(=O)c3ccc([N+](=O)[O-])o3)cc2)n1`: 61; for `O=C(CSc1nc2ccc(Br)cc2c2nc3ccccc3n12)NCC1CCCO1` (stereo unspecified): 57. As to `COc1ccc(-c2nnc(NC(=O)CSc3ccc(Cl)cc3)s2)cc1`, the FP signal (polarization) was 67. As for `Cc1ccc(S(=O)(=O)/C(C#N)=C/N2CCN(c3cccc(Cl)c3)CC2)cc1C`, the FP signal (polarization) is 71. As for `CN(C)c1ccc(CCCNC(=O)COc2ccc(Cl)cc2)cc1`, the FP signal (polarization) was 69. Consider `O=C(NCCn1ncc2c(=O)n(Cc3cccc([N+](=O)[O-])c3)cnc21)C1CC(=O)N(c2ccc(F)cc2)C1` (stereo unspecified), for which the FP signal (polarization) is 71. Take `Cc1ccc(C(C)C)c(OCCCn2c3ccccc3c3nc4ccccc4nc32)c1`: the FP signal (polarization) was 27 (active). For `Nc1c(C(=O)c2cccc(Br)c2)sc2nc3c(c(-c4cccs4)c12)CCCC3`, the FP signal (polarization) was -15. As to `CC(C)c1c(O)ccc2c1CCC1[C@@](C)(CO)CCC[C@]21C` (stereo partly specified), the FP signal (polarization) was 58. In the case of `O=C(O)/C=C/C(=O)Nc1ccc(Oc2ccc(Cl)cc2)cc1`, the FP signal (polarization) is 53. Then `C(=N/NC1=NCCN1Cc1ccccc1)/c1ccc2c(c1)OCO2`, with 51 and 48. On to `COc1cc(-c2noc(-c3cc(-c4ccccc4)n[nH]3)n2)cc(OC)c1OC`, for which the FP signal (polarization) is 95. On to `CCOC(=O)N1CCc2c(sc(NC(=O)c3ccccc3I)c2C#N)C1`, for which the FP signal (polarization) was 63.

Turning to `C=CCn1c(SCCC(=O)Nc2scc(-c3ccc(Cl)cc3)c2C(=O)OCC)nc2sc3c(c2c1=O)CCC(C)C3` (stereo unspecified), the FP signal (polarization) was 84. Turning to `c1ccc(-c2nc(SCc3nc4ccccc4[nH]3)oc2-c2ccccc2)cc1`, the FP signal (polarization) is 64. Turning to `Cc1ccc(S(=O)(=O)NCCCCCC(=O)Nc2ccncc2)cc1`, the FP signal (polarization) was 56.

Turning to `O=C1NC(=O)c2cc(S(=O)(=O)N(CCO)CCO)cc3cccc1c23`, the FP signal (polarization) is 56. Take `COC(=O)c1cccn1-c1ccc(F)cc1`: the FP signal (polarization) is 56. Then `Oc1ccc(Br)cc1C=Nc1ccccn1`, with 41.

As for `O=C(Nc1ccccc1-c1nc2ccccc2s1)c1ccc(Cl)s1`, the FP signal (polarization) was 60. Take `COc1cccc(-n2c(=S)sc3c(=O)[nH]c(SCC(=O)Nc4ccc(C)c(F)c4)nc32)c1`: the FP signal (polarization) was 48. Take `COc1ccc(S(=O)(=O)NNC(=O)CSCc2nc(-c3ccc(Cl)cc3)cs2)cc1`: the FP signal (polarization) is 78 and 65. Turning to `COc1ccc2nc(-c3ccc(NC(=O)c4c(F)cccc4Cl)cc3)cn2n1`, the FP signal (polarization) is 122.

On to `O=C(N/N=C\c1ccncc1)N/N=C\c1ccncc1`, for which the FP signal (polarization) is 54. With `CC[N+](C)(CC)CCC[n+]1c(-c2ccccc2)c2cc(N)ccc2c2ccc(N)cc21`, the FP signal (polarization) was -45 (active). Take `O=C(CSc1nnc2ccc(-c3cccs3)nn12)NCCc1ccccc1`: the FP signal (polarization) is 54. The same measure for `COc1ccc(Oc2cccc(Cl)c2CNC(=O)c2ccccc2N)cc1`: 60; for `COc1cccc2cc(C(=O)Nc3ccc4nc(N5CCN(C)CC5)sc4c3)oc12`: 64; for `C=Cc1cc2ccc(C)cc2nc1Cl`: 58. Turning to `COc1ccccc1/C=C/C(=O)NC(=S)N1CCCC1`, the FP signal (polarization) was 59.

With `Clc1ccc(-c2csc(-c3ccncc3)n2)cc1`, the FP signal (polarization) was 51. Turning to `CCN1CCOc2ccc(NC(=O)c3cc4ccccc4oc3=O)cc2C1=O`, the FP signal (polarization) was 62. Then `COc1ccccc1CCNC(=O)CSc1nnc2ccc(-c3cccnc3)nn12`, with 55; and `COCC(=O)Nc1ccc2c(c1)C(=O)N(C)c1cc(C)ccc1O2`, with 69; and `Cc1c(/C=N\Nc2ccc([N+](=O)[O-])cc2)sc2ccccc12`, with 64.

As to `Cc1nc2c(=O)n(Cc3cccc(F)c3)nc(-c3ccco3)c2s1`, the FP signal (polarization) was 62.
